Inconclusive results are not listed. Activity calls are given as the source filed them. Unless noted, the call rests on the fitted dose curve; in most records, active means well fitted curve in the direction sought with a large enough effect in the repeat runs; inconclusive means weak or mixed curves; inactive means no such curve, though single readings can be large; an effect the other way counts as inactive or inconclusive.
Legend:
[1] = qHTS assay for small molecule agonists of the p53 signaling pathway (AID 651631; calls by dose curve; further: nearly all actives have a fitted effect of over 15% in size)
How it was run: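 Beta-lactamase reporter activity under p53 response elements was quantified in HCT-116 cells by FRET fluorescence, following 16 h incubation with test compounds at 37 °C and 2 h substrate development at room temperature.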

[2] = qHTS assay for small molecules that induce genotoxicity in human embryonic kidney cells expressing luciferase-tagged ATAD5 (AID 651632); further: nearly all actives have a fitted effect of over 15% in size
How it was run: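 Reporter cells (HEK293T) express luciferase-tagged ATAD5, a protein that accumulates after DNA damage. Treat 16 hr at 37C/5% CO2, add Amplite, wait 30 min at RT, and read luminescence.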

[3] = qHTS assay for small molecule agonists of the p53 signaling pathway - cell viability (AID 651633; calls by dose curve;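 further: p53RE-bla HCT reporter cells with a stable beta-lactamase p53 reporter; series mostly up to about 83 µM; nearly all actives have a fitted effect of over 30% in size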)
How it was run: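 p53RE-bla cells, seeded at 4,000 per well and rested 5 h at 37 C/5% CO2, received compounds in DMSO for 16 h at 37 C. CellTiter-Glo was then added, and luminescence was read after 30 min at room temperature to gauge cytotoxicity.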

[4] = qHTS assay for small molecules that induce genotoxicity in human embryonic kidney cells expressing luciferase-tagged ATAD5 - cell viability (AID 651634; calls by dose curve; further: nearly all actives have a fitted effect of over 25% in size)
How it was run: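 Seeding of 2,000 HEK293T ATAD5-luciferase cells per well preceded pin-tool compound transfer. Plates sat 15.5 hr at 37C under 5% CO2, then fluorescence was read after 30 min with CellTiter-Fluor.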

[5] = qHTS assay for small molecule disruptors of the mitochondrial membrane potential - cell viability (AID 720634; calls by dose curve;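 further: human HepG2 liver cancer cells; series mostly up to about 83 µM; nearly all actives have a fitted effect of over 20% in size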)
How it was run: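 Measuring cytotoxicity alongside mitochondrial potential, the screen quantified ATP by luminescence in HepG2 cells after 1 hr compound incubation and a 30 min room-temperature CellTiter-Glo step.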

[6] = qHTS assay for small molecule disruptors of the mitochondrial membrane potential (AID 720635); further: potency means the concentration at half of the fitted maximal effect
How it was run: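 HepG2 cells (2,000/well) attached overnight at 37C, then took compound for 1 hr at 37C, 5% CO2. Mito-MPS dye was added for 30 min; fluorescence was read at 490/535 nm (monomers) and 540/590 nm (aggregates).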

[7] = qHTS assay to test for compound auto fluorescence at 590 nm (red) in HepG2 cells (AID 720674)
How it was run: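 Intrinsic compound fluorescence in the red window (Ex/Em 540/590 nm) is measured in attached HepG2 cells exposed for 1 hr, DMSO vehicle as baseline, benchmarked to Rose Bengal sodium.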

[8] = qHTS assay to test for compound auto fluorescence at 535 nm (green) in HepG2 cells (AID 720675)
[9] = qHTS assay to test for compound auto fluorescence at 460 nm (blue) in HEK293 cells (AID 720678)
How it was run: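 HEK293, 2,000 cells/well, 10% dialyzed FBS; attach 4-5 hr 37C; pin compound or DMSO; o/n 37C/5% CO2; fluorescence 405/460 nm; triamterene-equivalent units.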

[10] = qHTS assay to test for compound auto fluorescence at 460 nm (blue) in HEK293 cell free culture (AID 720681)
How it was run: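 Test compounds were pinned into cell-free culture medium (DMEM with 10% FBS) and fluorescence was read directly at Ex/Em 405/460 nm. Signals were expressed as fluorescence equivalents of triamterene, with DMSO vehicle as control.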

[11] = qHTS assay to test for compound auto fluorescence at 535 nm (green) in HEK293 cell free culture (AID 720682)
How it was run: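 Each library compound, or DMSO control, is added by pintool to medium alone, comprising DMEM and 10% FBS. Emission at 535 nm following 485 nm excitation is quantified against fluorescein.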

[12] = qHTS assay to test for compound auto fluorescence at 590 nm (red) in HEK293 cell free culture (AID 720683)
How it was run: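 Tox21 10K library compounds were pinned into cell-free DMEM with 10% FBS and fluorescence was read at excitation 540 nm. Activity is expressed as Rose Bengal sodium equivalency.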

[13] = qHTS assay to test for compound auto fluorescence at 590 nm (red) in HepG2 cell free culture (AID 720684)
How it was run: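 Red fluorescence (540 nm excitation, 590 nm emission) was measured after compound transfer into cell-free MEM supplemented with 10% FBS. Values are equivalencies against Rose Bengal sodium.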

[14] = qHTS assay to test for compound auto fluorescence at 460 nm (blue) in HepG2 cell free culture (AID 720685)
How it was run: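 Compound (23 nL) or DMSO pinned into cell-free MEM with 10% FBS; blue fluorescence read at 405/460 nm excitation/emission, expressed as auto-fluorescence equivalency to triamterene.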

[15] = qHTS assay to test for compound auto fluorescence at 535 nm (green) in HepG2 cell free culture (AID 720686)
[16] = qHTS assay to test for compound auto fluorescence at 460 nm (blue) in HepG2 cells (AID 720687)
How it was run: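 Cells (2,000/well in MEM with 10% FBS) attached overnight at 37 C, then were exposed to compound or DMSO for 1 hr at 37 C, 5% CO2. Fluorescence read at Ex/Em 405/460 nm, expressed as triamterene-equivalent signal.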

[17] = qHTS assay to test for compound auto fluorescence at 590 nm (red) in HEK293 cells (AID 720679)
How it was run: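 Intensity at 540nm excitation and 590nm emission is reported as Rose Bengal sodium-equivalent autofluorescence. Measurements followed overnight exposure (37C, 5% CO2) of HEK293 cells, 2,000 per well, to 23 nL compound.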

[18] = qHTS assay to test for compound auto fluorescence at 535 nm (green) in HEK293 cells (AID 720680)
[19] = target: Glucocorticoid receptor (Homo sapiens) (UniProt P04150); test: qHTS assay to identify small molecule agonists of the glucocorticoid receptor (GR) signaling pathway (AID 720691; active means well fitted activation curve with a large enough effect in the signal ratio in the repeat runs, not every such curve was filed as active; the % refers to the signal ratio)
Sequence of Glucocorticoid receptor (Homo sapiens) (P04150 whole entry, looked up): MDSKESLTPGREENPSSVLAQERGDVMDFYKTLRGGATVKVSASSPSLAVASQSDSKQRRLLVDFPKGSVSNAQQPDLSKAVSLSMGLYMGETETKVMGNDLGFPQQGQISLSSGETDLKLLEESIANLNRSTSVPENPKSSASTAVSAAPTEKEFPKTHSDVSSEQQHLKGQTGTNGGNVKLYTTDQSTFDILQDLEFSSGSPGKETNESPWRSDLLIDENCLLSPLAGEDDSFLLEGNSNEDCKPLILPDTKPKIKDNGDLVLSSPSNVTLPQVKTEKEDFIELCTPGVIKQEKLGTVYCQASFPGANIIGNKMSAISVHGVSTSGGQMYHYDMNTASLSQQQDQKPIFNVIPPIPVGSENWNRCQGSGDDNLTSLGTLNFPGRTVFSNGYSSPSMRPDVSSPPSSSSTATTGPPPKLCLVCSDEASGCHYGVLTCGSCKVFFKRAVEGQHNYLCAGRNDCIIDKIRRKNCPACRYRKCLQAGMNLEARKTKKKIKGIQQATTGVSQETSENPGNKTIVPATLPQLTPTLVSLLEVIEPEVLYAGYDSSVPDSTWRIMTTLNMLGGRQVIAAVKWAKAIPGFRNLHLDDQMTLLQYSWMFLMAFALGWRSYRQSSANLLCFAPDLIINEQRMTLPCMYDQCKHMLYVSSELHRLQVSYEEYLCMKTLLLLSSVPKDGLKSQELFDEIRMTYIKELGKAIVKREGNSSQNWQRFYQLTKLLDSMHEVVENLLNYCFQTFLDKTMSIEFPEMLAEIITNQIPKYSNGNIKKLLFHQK
How it was run: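 Reporter read-out: fluorescence intensity following 2 h room-temperature LiveBLAzer B/G FRET substrate loading. Prior step: GR-bla HeLa cells held 4 h, then treated 18 h at 37 C.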

[20] = target: Glucocorticoid receptor (Homo sapiens) (UniProt P04150); test: qHTS assay to identify small molecule antagonists of the glucocorticoid receptor (GR) signaling pathway (AID 720692; active means well fitted inhibition curve with a large enough effect in the signal ratio in the repeat runs, not every such curve was filed as active; the % refers to the signal ratio)
How it was run: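 Dexamethasone (5 nM final) stimulated a stably integrated GRE-beta-lactamase reporter in HeLa cells during 18 h co-incubation with compounds; signal was quantified as fluorescence intensity of B/G FRET substrate after 2 h.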
On the % scale 0 is the no-effect control and ±100 the full control effect.

CCC(CC)C(C)CCOC(C)=O (centres undefined)
inactive: Potency [1] | Potency [2] | Potency [3] | Potency [4] | Potency [5] | Potency [6] | Potency [7] | Potency [8] | Potency [9] | Potency [10] | Potency [11] | Potency [12] | Potency [13] | Potency [14] | Potency [15] | Potency [16]

O=C(Oc1ccccc1)Oc1ccccc1
inactive: Potency [1] | Potency [2] | Potency [3] | Potency [4] | Potency [5] | Potency [6] | Potency [7] | Potency [8] | Potency [9] | Potency [17] | Potency [18] | Potency [10] | Potency [11] | Potency [12] | Potency [13] | Potency [15] | Potency [16]

CCCCNS(=O)(=O)c1ccc(C)cc1
inactive: Potency [1] | Potency [2] | Potency [3] | Potency [4] | Potency [5] | Potency [6] | Potency [7] | Potency [8] | Potency [17] | Potency [18] | Potency [10] | Potency [11] | Potency [12] | Potency [13] | Potency [14] | Potency [15] | Potency [16] | Potency [19]

C[Si](Cl)(c1ccccc1)c1ccccc1
active: Potency [6] 26.6 µM
inactive: Potency [1] | Potency [2] | Potency [3] | Potency [4] | Potency [5] | Potency [8] | Potency [9] | Potency [17] | Potency [10] | Potency [11] | Potency [12] | Potency [13] | Potency [14] | Potency [15] | Potency [16] | Potency [19]

C=CC(C)(CCC=C(C)C)OC=O (centres undefined)
inactive: Potency [1] | Potency [2] | Potency [3] | Potency [4] | Potency [5] | Potency [6] | Potency [8] | Potency [9] | Potency [17] | Potency [18] | Potency [10] | Potency [11] | Potency [12] | Potency [13] | Potency [14] | Potency [15] | Potency [16] | Potency [19] | Potency [20]

c1ccc(SSc2ccccc2)cc1
inactive: Potency [1] | Potency [2] | Potency [3] | Potency [4] | Potency [5] | Potency [6] | Potency [7] | Potency [9] | Potency [17] | Potency [10] | Potency [11] | Potency [12] | Potency [13] | Potency [14] | Potency [15] | Potency [16] | Potency [19]

CCN1C(=O)c2ccccc2C1Nc1ccc(OCCN2CCCCC2)cc1 (centres undefined)
inactive: Potency [1] | Potency [2] | Potency [3] | Potency [4] | Potency [5] | Potency [6] | Potency [7] | Potency [8] | Potency [17] | Potency [18] | Potency [10] | Potency [11] | Potency [12] | Potency [13] | Potency [14] | Potency [15] | Potency [16] | Potency [19] | Potency [20]

Cc1nc(-c2ccc(Cl)cc2)oc1COC(C)(C)C(=O)O
inactive: Potency [1] | Potency [2] | Potency [3] | Potency [4] | Potency [5] | Potency [6] | Potency [8] | Potency [9] | Potency [18] | Potency [10] | Potency [11] | Potency [12] | Potency [13] | Potency [14] | Potency [15] | Potency [16] | Potency [19] | Potency [20]

CCCCCCCC/C=C\CCCCCCCCN
inactive: Potency [1] | Potency [2] | Potency [3] | Potency [4] | Potency [5] | Potency [6] | Potency [7] | Potency [8] | Potency [17] | Potency [10] | Potency [11] | Potency [12] | Potency [13] | Potency [14] | Potency [15]

O=C(O)[C@H](O)[C@@H](O)[C@H](O[C@@H]1O[C@H](CO)[C@H](O)[C@H](O)[C@H]1O)[C@H](O)CO
inactive: Potency [1] | Potency [2] | Potency [3] | Potency [4] | Potency [5] | Potency [6] | fluorescence, relative to Rose Bengal [7] 0.507% [at 18.6 µM] | fluorescence, % of fluorescein control [8] 0.0584% [at 18.6 µM] | fluorescence, % of triamterene [9] 0.228% [at 18.6 µM] | fluorescence, % of fluorescein [18] -0.0275% [at 18.6 µM] | fluorescence, % of fluorescent control [10] -0.0747% [at 18.6 µM] | activity change [11] -0.0154% [at 18.6 µM, active compounds read high] | fluorescence, % of fluorescent control [12] -0.292% [at 18.6 µM] | fluorescence, % of Rose Bengal [13] 0.117% [at 18.6 µM] | fluorescence, % of fluorescent control [14] 0.0634% [at 18.6 µM] | fluorescence, % of fluorescein control [15] -0.112% [at 18.6 µM] | fluorescence, % of fluorescent control [16] 0.0744% [at 18.6 µM] | Potency [19] | Potency [20]

CC(=O)OCC=C(C)C
inactive: Potency [1] | Potency [2] | Potency [3] | Potency [4] | Potency [5] | Potency [6] | Potency [7] | Potency [8] | Potency [9] | Potency [17] | Potency [18] | Potency [10] | Potency [11] | Potency [12] | Potency [13] | Potency [14] | Potency [15] | Potency [16] | Potency [19]

CCCCCc1ccc(Cl)cc1
inactive: Potency [1] | Potency [2] | Potency [3] | Potency [4] | Potency [5] | Potency [6] | Potency [7] | Potency [8] | Potency [9] | Potency [17] | Potency [18] | Potency [10] | Potency [11] | Potency [12] | Potency [13] | Potency [15] | Potency [16] | Potency [19] | Potency [20]

O[C@@H]([C@H](O)[C@H](O)CBr)[C@H](O)CBr
inactive: Potency [1] | Potency [2] | Potency [3] | Potency [4] | Potency [5] | Potency [6] | Potency [7] | Potency [8] | Potency [9] | Potency [17] | Potency [18] | Potency [10] | Potency [11] | Potency [12] | Potency [13] | Potency [14] | Potency [15] | Potency [16]

O=C(O)O
inactive: activation [1] -6.09% [at 8.3 µM] | activation [2] 4.66% [at 8.08 µM] | activity change, negative = cytotoxicity [3] 14.5% [at 8.08 µM] | activity, negative = cytotoxicity [4] 16.8% [at 8.08 µM] | activity change, negative = cytotoxicity [5] 7.92% [at 8.08 µM] | ratio activity, negative = MMP loss [6] 7.15% [at 8.08 µM] | fluorescence, relative to Rose Bengal [7] -0.453% [at 3.72 µM] | fluorescence, % of triamterene [9] -0.0075% [at 3.72 µM] | fluorescence, % of fluorescent control [17] 0.462% [at 3.72 µM] | fluorescence, % of fluorescein [18] -0.0067% [at 3.72 µM] | fluorescence, % of fluorescent control [10] 0.0957% [at 3.72 µM] | activity change [11] -0.0576% [at 3.72 µM, active compounds read high] | fluorescence, % of fluorescent control [12] -0.0236% [at 3.72 µM] | fluorescence, % of Rose Bengal [13] 0.0094% [at 3.72 µM] | fluorescence, % of fluorescent control [14] 0.0077% [at 3.72 µM] | fluorescence, % of fluorescein control [15] 0.0195% [at 3.72 µM] | activation [19] -0.133% [at 6.9 µM] | activity change, negative = inhibition [20] -1.88% [at 7.04 µM]

Reference: PubChem BioAssay (Tox21)
